From PubChem
DAX1 inh-1: NR0B1 (DAX1) inhibition | actives 0.99% (n = 340,000) | HEK293 Gal4-DAX1 luciferase reporter, luminescence | AID 504766 | inhibition, % at 6.75 µM | P51843;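 active = inhibition above the mean over all tested compounds plus 3 SD, cut at about 4.2% in these data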;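 also: inhibition shows as a rise in luminescence from relieved DAX1 repression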
Target sequence (P51843 207-470 limits assumed): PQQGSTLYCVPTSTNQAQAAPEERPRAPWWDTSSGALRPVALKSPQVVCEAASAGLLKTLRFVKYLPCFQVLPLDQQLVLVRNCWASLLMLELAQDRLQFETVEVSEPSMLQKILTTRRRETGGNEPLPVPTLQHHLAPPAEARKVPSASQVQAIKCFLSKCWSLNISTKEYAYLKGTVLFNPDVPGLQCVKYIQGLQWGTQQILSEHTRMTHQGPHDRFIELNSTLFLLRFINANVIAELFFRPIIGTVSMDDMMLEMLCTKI
hcDAF-12 act: activators of H. contortus DAF-12 nuclear receptor; HEK293 hcDAF-12 lit1-tk-luc reporter, luminescence; 0% DMSO, 100% Δ7-dafachronic acid; AID 652067; actives 1.4% (n = 370,000); activation, % at 6.8 µM;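 active = activation above the mean of all tested compounds plus 3 SD, cut at about 5.5% in these data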
ssDAF-12 act: activators of S. stercoralis DAF-12 nuclear receptor; activation, % at 6.8 µM; actives 1% (n = 370,000); AID 652126; HEK293 ssDAF-12/GRIP1 lit1-tk-luc reporter, luminescence; % of 3 µM dafachronic acid response;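 active = activation above the mean over all tested compounds plus 3 SD, cut at about 0.9% in these data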
DAX1 inh-2: DAX1 (NR0B1) inhibition, primary screen; AID 652010; HEK293T StAR-luciferase reporter, SF-1/DAX-1 repression relief; inhibition, % at 6.8 µM; actives 1.1% (n = 370,000);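 active = inhibition above the mean over all tested compounds plus 3 SD, cut at about 3.6% in these data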;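 also: higher inhibition means more luminescence from relief of DAX-1 repression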
hgDAF12 agonist: hgDAF-12 agonism, primary luciferase screen. HEK293 GAL4-hgDAF12 UAS-luciferase reporter, agonist luminescence; normalized to butyrate control. activation, % at 6.8 µM. actives 1.8% (n = 370,000);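 active = activation above a cutoff set at the mean of all screened compounds plus 3 SD, cut at about 10% in these data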
LXR ag: activates human LXR-beta, counter-screen for hcDAF-12 agonists | 3,400 tested, under 10 active | shares compounds with hcDAF-12 act | AID 743027 | HEK293 Gal4-LXR tk-luc reporter, luminescence, 24 h; normalized: DMSO 0%, positive control 100% | activation, % at 6.8 µM;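 active = mean percent activation of the reporter above a cutoff set as the average over tested compounds plus their standard deviation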
hcDAF12 conf: confirmation of H. contortus DAF-12 agonists; shares compounds with hcDAF-12 act; HEK293 hcDAF-12 lit1-tk-luc reporter, luminescence; % of Δ7-dafachronic acid response; activation, % at 6.8 µM; actives 61% (n = 3,400); AID 743032;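 active = mean activation across triplicate tests above the threshold derived from the earlier primary screen, cut at about 5.5% in these data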
Numbers stand for hits; 0 = inactive; - = no result given. In the library only some 4.1% were active in any assay of this set; here they are far more common.

SMILES	DAX1 inh-1	hcDAF-12 act	ssDAF-12 act	DAX1 inh-2	hgDAF12 agonist	LXR ag	hcDAF12 conf
O=c1oc2ccccc2c(Nc2cc3ccccc3cc2O)c1[N+](=O)[O-]	0	8.3	1.0	0	17	0	14
Cc1cc(C)n2cc(-c3ccc(Cl)cc3)c(C(=O)O)c2n1	0	10	1.4	0	0	0	9.3
O=C(N/N=C/c1c[nH]c2ccccc12)c1ccn[nH]1	0	9.9	0	0	12	0	0
CCN(CC)S(=O)(=O)c1ccc(-c2nnc3sc4cccc(C)c4n23)cc1	0	7.1	0	0	0	0	0
COc1cc(NC(=O)c2cc(C(C)C)on2)c(OC)cc1Cl	0	0	0	0	0	-	-
O=S1(=O)CCOCC(CO)N1Cc1cccc(Br)c1 (stereo unspecified)	-	0	0	0	0	-	-
CC(=O)n1cc(/C=C2/N=C(c3ccccc3)OC2=O)c2ccccc21	0	6.7	0	0	0	0	0
Oc1ccccc1-c1csc(-c2ccccc2)n1	4.9	14	5.1	0	20	0	15
N#CC1(c2ccccc2)CCCN1C(=O)c1ccccc1Br (stereo unspecified)	0	10	0	0	0	0	0
COc1ccccc1C(=O)N1CCN(C(=O)[C@@H](Cc2ccccc2)NC(=O)[C@H]2O[C@@H](n3cnc(C(N)=O)n3)[C@H](O)[C@@H]2O)CC1	-	0	0	0	0	-	-
O=C(COC(=O)CC1CCCC1)Nc1cc2c(cc1Cl)C(=O)c1ccccc1C2=O	0	9.1	0	0	0	0	6.1
CCCc1cc(C(=O)Nc2cccc(Cl)c2)no1	0	9.4	0	0	0	0	0
NS(=O)(=O)c1ccc(NC(=S)NCc2ccco2)cc1	0	7.2	0	0	0	0	0
COc1ccc(CNC(=O)[C@H](NC(=O)C2CCN(C(=O)[C@@H](N)CCSC)CC2)C(C)C)cc1	0	0	0	0	0	-	-
COc1ccccc1N1C(=O)C(Cl)=C(Nc2ccccc2O)C1=O	0	7.1	1.5	0	0	0	0
CCCCCCCCN1C(=O)[C@@H](CC(=O)NCCCOCCCC)C[C@@]2(C(=O)OC)C1=C[C@H](COCc1ccccc1)O[C@@H]2C	-	0	0	0	0	-	-
O=C(c1ccc(-c2ccccc2Cl)o1)N1CCCC(C(F)(F)F)C1 (stereo unspecified)	0	0	0	0	0	-	-
COc1ccccc1C(C#N)N1N=C(C)CC1c1ccccc1 (stereo unspecified)	0	0	0	0	0	-	-
COC(=O)[C@]12C[C@H](CC(=O)NCc3cccc4ccccc34)C(=O)N(CCc3ccc(OC)c(OC)c3)C1=C[C@H](C(C)C)O[C@@H]2C1CC1	-	0	0	0	0	-	-
Cc1ccn2cc(CSc3ccccc3)nc2c1	0	6.6	0	0	12	0	0
N#C/C(=C\c1c(Cl)cccc1Cl)c1nc2ccccc2o1	0	6.6	0	0	0	0	0
Cn1c(=O)c(=O)n(C)c2cc(S(=O)(=O)N3CCN(CCO)CC3)ccc21	-	0	0	0	0	-	-
CCc1c(C)c2cc(Cl)c(O)c(CN(C)C)c2oc1=O	0	0	0	0	0	-	-
C=CCN(CC#Cc1ccccc1)CC1CC1	-	0	0	0	0	-	-
O=C(N/N=C\c1c(O)ccc2ccccc12)c1ccc(O)cc1	0	0	0	0	0	-	-
SMILES	DAX1 inh-1	hcDAF-12 act	ssDAF-12 act	DAX1 inh-2	hgDAF12 agonist	LXR ag	hcDAF12 conf
Cn1c(=O)c(/C=C/c2ccccc2)nc2ccccc21	0	13	2.4	4.2	23	0	16
Cc1cc(NCCOCCO)n2ncc(-c3ccc(Cl)cc3)c2n1	0	6.7	1.0	3.7	0	0	6.8
COc1ccc(OC)c(C2CC(=O)N3CN(c4ccccc4F)CSC3=C2C#N)c1 (stereo unspecified)	0	6.8	0	0	0	0	0
CN(N=Cc1ccccc1O)c1ccc2ccccc2n1	0	8.6	2.4	0	12	0	12
COC(=O)[C@]12C[C@H](CC(=O)NCCc3ccccc3OC)C(=O)N(Cc3ccc(Cl)cc3Cl)C1=C[C@H](C(C)(C)C)O[C@@H]2C	-	0	0	0	0	-	-
Cc1nccn1CC(=O)N/N=C/c1c[nH]c2ccccc12	0	8.3	0	0	0	0	0
O=C(N/N=C/c1c[nH]c2ccccc12)c1ccc(Br)cc1	0	7.3	1.1	0	0	0	0
CCOCCCNC(=O)c1cc2c(-c3ccc(Cl)cc3)nn(C)c2s1	0	0	0	0	0	-	-
CCCC1CCC2(CC1)CCC2OC(=O)Nc1c(OC)cccc1OC (stereo unspecified)	-	0	0	-	0	-	-
COc1ccc(C(=O)n2c(N)nc3ccccc32)cc1OC	0	0	0	0	0	-	-
Cn1c(=O)c(/C=C/c2ccc(F)cc2)nc2ccccc21	0	10.0	0	0	0	0	9.9
CC[C@@]1(c2ccc(C)cc2)C(=O)N(C(=O)OC)N1C(=O)OC	-	0	0	0	0	-	-
CC(COc1ccc(S(C)(=O)=O)cc1)CN1CCC(C(O)(c2ccccc2)c2ccccc2)CC1 (stereo unspecified)	-	0	0	0	0	-	-
Cc1csc2nc(CSc3ccc(Cl)cc3)cn12	0	-	-	-	-	-	-
Oc1[nH]c2ccccc2c1/C=N/N1CCCCC1	0	14	0	0	0	0	0
Cc1ccc(Cc2c(-c3ccco3)nc3c4ccccc4ccn23)cc1	-	0	0	0	0	-	-
COc1ccccc1Cc1c(-c2ccc(F)cc2)nc2ccc(Cl)cn12	-	7.0	0	4.0	11	0	0
CN1C[C@]2(C=C3CCCCC3n3c(=O)n(-c4ccccc4)c(=O)n32)N(C(=O)OCc2ccccc2)C1=NC(=O)c1ccccc1 (stereo partly specified)	-	0	0	0	0	-	-
Cc1ccc(S(=O)(=O)Nc2cccc(-c3ccc(N4CCCCCC4)nn3)c2)cc1C	0	0	0	0	0	-	-
CCc1ccc(NC(=O)C(=S)NC2CCCCC2)cc1	0	0	0	0	0	-	-
Cc1c(/C=N\NC(=O)c2ccc(F)cc2)cnn1C	0	0	0	0	0	-	-
COc1cc2c(cc1NC(=O)C(C)Sc1cccc[n+]1[O-])oc1ccccc12 (stereo unspecified)	0	9.6	0	0	0	0	0
Cc1cc(O)cc(O[C@H]2OC(CO)[C@H](O)[C@@H](O)[C@H]2O)c1 (stereo partly specified)	0	0	0	0	0	-	-
Cc1ccc(CCNC(=O)C2CC(c3ccccc3[N+](=O)[O-])=NO2)cc1 (stereo unspecified)	0	0	0	0	0	-	-
